18 compounds from PubChem BioAssay (EPA / NIEHS) can be followed below.

Holding throughout (details): mRNA level, 48 h; actives raise or lower the signal
Read-out in test [1]: Glutathione S-transferase M3 (GSTM3), GSTM3 (gene 2947)
The test can be described thus: LTEA_HepaRG_GSTM3: Life Technologies and Expression Analysis (LTEA) Assay for Glutathione S-transferase M3 (GSTM3) using HepaRG (AID 2283501). The gist of the method: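 HepaRG, plated 48 h, then serum-free induction medium; test chemical 48 h, duplicate; 100 uM top, half-log x8, 0.5% DMSO. Read-out: GSTM3 mRNA (TaqMan qRT-PCR, Fluidigm array). Bidirectional fit vs DMSO.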

Read-out in test [2]: Heat shock 70 kDa protein 1 (HSPA1A), gene 3303
Description: LTEA_HepaRG_HSPA1A: Life Technologies and Expression Analysis (LTEA) Assay for Heat shock 70 kDa protein 1 (HSPA1A) using HepaRG (AID 2283502). The method in brief:
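Cells were plated and cultured for 48 h, then switched to serum-free induction medium. Chemicals were added at eight half-log concentrations up to 100 uM for 48 h. RNA was then isolated and HSPA1A measured by qRT-PCR with bidirectional curve fitting against DMSO.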

Read-out in test [3]: 3-Hydroxy-3-Methylglutaryl-CoA Synthase 2 (HMGCS2), HMGCS2 (gene 3158)
The test can be described thus: LTEA_HepaRG_HMGCS2: Life Technologies and Expression Analysis (LTEA) Assay for 3-Hydroxy-3-Methylglutaryl-CoA Synthase 2 (HMGCS2) using HepaRG (AID 2283504). The method in brief: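 HepaRG, plated 48 h then switched to serum-free induction media; cmpd 8-pt, max 100 uM, 1/2-log, 0.5% DMSO, n=2, 48 h. HMGCS2 mRNA by Fluidigm TaqMan qRT-PCR, ACTB/GAPDH/POLR2A norm; bidirectional fit vs DMSO.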

Read-out in a further test: HGF (gene 3082)
Description: LTEA_HepaRG_HGF: Life Technologies and Expression Analysis (LTEA) Assay for Hepatocyte Growth Facto (HGF) using HepaRG (AID 2283505). The gist of the method:
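Read-out is HGF transcript level by qRT-PCR, normalized to three housekeeping genes, fitted bidirectionally against 0.5% DMSO vehicle. Human HepaRG cells received test chemicals for 48 h at up to 100 uM.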

Read-out in test [4]: Insulin Like Growth Factor 1 (IGF1), IGF1 (gene 3479)
Description: LTEA_HepaRG_IGF1: Life Technologies and Expression Analysis (LTEA) Assay for Insulin Like Growth Factor 1 (IGF1) using HepaRG (AID 2283506). The gist of the method: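 Cells are thawed, plated and cultured 48 h, then exposed in duplicate to chemical (highest 100 uM, half-log steps, 0.5% DMSO) for another 48 h. Total RNA is analysed by Fluidigm qRT-PCR for IGF1 expression relative to vehicle.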

Read-out in test [5]: Intercellular Adhesion Molecule 1 (ICAM1), ICAM1 (gene 3383)
Description: LTEA_HepaRG_ICAM1: Life Technologies and Expression Analysis (LTEA) Assay for Intercellular Adhesion Molecule 1 (ICAM1) using HepaRG (AID 2283507). The method in brief: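 Readout is qRT-PCR mRNA level, normalized to three housekeeping genes and fitted bidirectionally against 0.5% DMSO vehicle. Human HepaRG cultures received compound for 48 h, top concentration 100 uM with half-log dilutions.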

Read-out in test [6]: Insulin-like growth factor-binding protein 1 (IGFBP1), IGFBP1 (gene 3484)
Description: LTEA_HepaRG_IGFBP1: Life Technologies and Expression Analysis (LTEA) Assay for Insulin-like growth factor-binding protein 1 (IGFBP1) using HepaRG (AID 2283508). The method in brief:
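Thawed HepaRG cells are plated for 48 h, switched to serum-free induction medium, then dosed in duplicate for another 48 h (100 uM top, half-log steps). Lysates in RLT go to qRT-PCR, and gain or loss of signal is fitted relative to vehicle.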

Read-out in test [7]: Interleukin 6 (IL6), IL6 (gene 3569)
The test can be described thus: LTEA_HepaRG_IL6: Life Technologies and Expression Analysis (LTEA) Assay for Interleukin 6 (IL6) using HepaRG (AID 2283509). The method in brief: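 Changes in IL6 mRNA, up or down relative to 0.5% DMSO controls, were derived from concentration-response curves in human HepaRG cells treated for 48 h at up to 100 uM, with ACTB, GAPDH and POLR2A as normalizers.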

Read-out in test [8]: Interleukin 6 Receptor (IL6R), IL6R (gene 3570)
The test can be described thus: LTEA_HepaRG_IL6R: Life Technologies and Expression Analysis (LTEA) Assay for Interleukin 6 Receptor (IL6R) using HepaRG (AID 2283510).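 On AC50: differentiated human HepaRG liver cells in serum-free induction medium; TaqMan qRT-PCR signal normalized to ACTB GAPDH and POLR2A housekeeping genes.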 The method in brief:
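Cells were thawed, plated and cultured 48 h, then medium was changed to serum-free induction medium. Chemicals were added in duplicate (100 uM top, half-log steps, 0.5% DMSO) for 48 h. Lysates were analyzed by qRT-PCR for IL6R expression.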

Read-out in test [9]: Hypoxia-inducible factor 1-alpha (Homo sapiens) (UniProt Q16665)
Description: LTEA_HepaRG_HIF1A: Life Technologies and Expression Analysis (LTEA) Assay for Hypoxia-inducible factor 1 (HIF1A) Trancription factor using HepaRG (AID 2283503). The gist of the method: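 HIF1A transcript level read by qRT-PCR (ACTB, GAPDH, POLR2A normalization) after 48 h chemical exposure of HepaRG cultures. Eight half-log concentrations, top 100 uM, 0.5% DMSO vehicle, duplicates; bidirectional curve fit against DMSO baseline.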

Structures are written as SMILES. Active and inactive are the calls of the source. How the source made its calls: active means hit-call score of the fitted dose curve at least 0.9, where 1 is the maximum; inactive means score below 0.9.

Hypoxia-inducible factor 1-alpha (Homo sapiens), sequence (Q16665 whole entry, looked up): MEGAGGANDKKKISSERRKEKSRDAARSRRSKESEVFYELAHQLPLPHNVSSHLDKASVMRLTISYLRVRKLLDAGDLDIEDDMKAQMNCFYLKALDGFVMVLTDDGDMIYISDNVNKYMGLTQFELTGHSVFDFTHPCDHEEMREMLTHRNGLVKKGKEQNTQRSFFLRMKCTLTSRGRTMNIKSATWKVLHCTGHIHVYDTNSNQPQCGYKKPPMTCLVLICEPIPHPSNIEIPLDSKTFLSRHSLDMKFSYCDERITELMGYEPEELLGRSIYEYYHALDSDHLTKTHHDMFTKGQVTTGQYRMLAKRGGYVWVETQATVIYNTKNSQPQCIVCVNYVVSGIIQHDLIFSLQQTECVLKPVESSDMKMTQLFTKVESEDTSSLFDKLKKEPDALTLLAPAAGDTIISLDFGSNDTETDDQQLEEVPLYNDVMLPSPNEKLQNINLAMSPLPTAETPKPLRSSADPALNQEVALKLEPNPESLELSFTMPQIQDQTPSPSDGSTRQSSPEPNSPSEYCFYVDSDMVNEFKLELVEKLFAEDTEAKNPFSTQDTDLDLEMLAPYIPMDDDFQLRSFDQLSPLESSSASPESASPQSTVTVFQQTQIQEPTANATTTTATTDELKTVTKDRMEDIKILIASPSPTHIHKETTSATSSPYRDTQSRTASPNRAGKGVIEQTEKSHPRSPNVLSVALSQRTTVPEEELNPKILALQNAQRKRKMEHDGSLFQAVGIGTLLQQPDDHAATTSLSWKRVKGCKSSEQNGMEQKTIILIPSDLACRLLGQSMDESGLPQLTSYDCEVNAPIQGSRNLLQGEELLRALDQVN

The AC50 is the concentration giving half of the maximal activity seen. Take `NC(=O)NN=Cc1ccc([N+](=O)[O-])o1`: the compound was called inactive in test [1], in [2], in test [7] and in test [8]. The AC50 is 13.3 µM (active) in test [3]; 12.4 µM (active) with HGF (gene 3082); 9.92 µM (active) in test [4]; 0.211 µM (active) in [5]; 50 µM (active) in [6].
Regarding `Cn1cc[nH]c1=S`, the compound was classed as inactive in test [1], in test [2], in [3], in test [4], in test [5] and in test [6]. Besides, the outcome in test [7] and in test [8] was inactive.
As for `O=C(NO)C1(NS(=O)(=O)c2ccc(Oc3ccc(F)cc3)cc2)CCOCC1`, the outcome (in test [1]; in [2]; in test [9]; with HGF (gene 3082); in test [5]; in test [6]) was inactive. The compound was classed as inactive in test [7] and in [8]. Also, the figures for the AC50 in test [3] and in test [4] were 83.3 µM (active) and 50 µM (active), respectively.
Turning to `CCCCCCCCCC`, the result (in [1]; in test [2]; in test [9]; in [3]; with HGF (gene 3082); in test [4]) was inactive. Besides, the call in test [5], in [6], in test [7] and in test [8] was inactive.
As to `CCCC(CCC)C(=O)O`, the call in [1], in [2], in test [9], in test [3], in test [4] and in test [5] was inactive. The compound was called inactive in [6], in test [7] and in test [8].
Regarding `CC(C)C(=O)Nc1ccc([N+](=O)[O-])c(C(F)(F)F)c1`, the AC50 in [1] is 50 µM (active); in test [3] it was 72.8 µM (active); with HGF (gene 3082), 66.9 µM (active); in test [4], 37.8 µM (active); in test [5] it was 87.3 µM (active); in test [6], 66.7 µM (active). The AC50 in test [7] was 85 µM (active). In addition, the call in test [2] and in test [8] was inactive.
For `NNC(=O)c1ccncc1`, the compound was classed as inactive (in test [1]; in [2]; in [3]; in the test with HGF (gene 3082); in test [4]; in test [5]). In addition, the outcome in [6], in test [7] and in [8] was inactive.
As for `O=c1[nH]cnc2c1ncn2[C@H]1CC[C@@H](CO)O1`, the compound was classed as inactive (in test [1]; in test [2]; in test [9]; in test [3]; with HGF (gene 3082); in test [4]). The compound was classed as inactive in [5], in test [6], in test [7] and in [8].
Turning to `CCCCCCCC1CCC(=O)O1` (centres undefined), the call in test [1], in test [2], in test [9], in [3], in [4] and in test [5] was inactive. Besides, the compound was called inactive in test [6], in [7] and in test [8].
Turning to `COS(C)(=O)=O`, the compound was called inactive (in test [1]; in test [2]; in [9]; in test [3]; with HGF (gene 3082); in test [4]). Moreover, the outcome in test [5], in [6], in test [7] and in test [8] was inactive.
As for `O=C1CN(N=Cc2ccc([N+](=O)[O-])o2)C(=O)N1`, the outcome in [1], in [2], in test [9], in test [5], in test [7] and in test [8] was inactive. The AC50 in test [3] was 72 µM (active); in test [4], 50 µM (active); in test [6] it was 33.4 µM (active).
Regarding `OCc1ccccc1`, the call (in test [1]; in [2]; in test [9]; in test [3]; with HGF (gene 3082); in [4]) was inactive. For the same compound, the outcome in test [5], in [6], in test [7] and in test [8] was inactive.
With `COCc1nnc(-c2ccc[n+]([O-])c2)n1-c1c(Cl)c(Cl)cc2[nH]c(=O)c(=O)[nH]c12`, the outcome (in [1]; in test [2]; in test [9]; in test [3]; in the test with HGF (gene 3082); in [4]) was inactive. For the same compound, the call in test [5], in test [6], in test [7] and in test [8] was inactive.
With `CCN(CC)C(=S)SSC(=S)N(CC)CC`, the call in test [1], in test [2], in [3], in test [4], in test [5] and in test [6] was inactive. In addition, the outcome in [7] and in [8] was inactive.
As for `CC(C)c1nnc2ccc(-c3ocnc3-c3cc(F)ccc3F)cn12`, the compound was called inactive in test [1], in test [2], in test [9], in test [5], in test [7] and in test [8]. For the same compound, the values for the AC50 in [3], in test [4] and in [6] were 59.1 µM (active), 66.1 µM (active) and 12.8 µM (active), respectively.
In the case of `Cc1nccn1-c1ccc(Sc2cccc(C3(C(N)=O)CCOCC3)c2)cc1`, the AC50 is 23.8 µM (active) in test [1]; 11 µM (active) in test [3]; 20.6 µM (active) with HGF (gene 3082); 7.82 µM (active) in test [4]; 10.7 µM (active) in test [5]; 9.01 µM (active) in test [6]. The AC50 in test [8] is 13.1 µM (active). The compound was classed as inactive in test [2], in test [9] and in test [7].
`Cc1ncc([C@@H](CCCCCCc2ccc3c(n2)NCCC3)CC(=O)O)cn1`: the result (in [1]; in test [2]; in [9]; in test [3]; with HGF (gene 3082); in [4]) was inactive. Also, the compound was called inactive in [5], in test [6], in test [7] and in [8].
As to `CCCCN1C(=O)[C@@H]([C@H](O)C2CCCCC2)NC(=O)C12CCN(Cc1ccc(Oc3ccc(C(=O)O)cc3)cc1)CC2`, the AC50 was 4.76 µM (active) in test [1]; 1.8 µM (active) in test [2]; 5.05 µM (active) in test [3]; 9.25 µM (active) with HGF (gene 3082); 9.61 µM (active) in test [4]; 2.32 µM (active) in [5]. Also, the AC50 is 2.45 µM (active) in test [6], 2.99 µM (active) in [7] and 2.65 µM (active) in test [8]. The compound was called inactive in [9].
